Test results taken from the supplement of paper PMC7411054.
Where a name gives a salt, the structure may show the parent alone.

Experiments:
Test in all cases: lowest phenotypically active concentration; higher = less potent
Settings in all cases: treatment time: 24 h
[1] = test system: A549-CANX-COX4
In short: (§1)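 Phenotypic activity depended on meeting both a deviation and a reproducibility criterion. The fifteen gene-edited A549, HepG2 and WPMY1 reporter lines were treated at 0.3, 1, 3 or 9 µM for 24 h, four wells each, then imaged live with features normalised to solvent control wells. Deviation required ≥3 of 4 wells past the 95th percentile of control Euclidean distances, and reproducibility a median replicate Pearson correlation above the 95th percentile of non-replicates.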

[2] = test system: A549-TUBA1B-RELA
In short: as §1

[3] = test system: HepG2-CANX-COX4
In short: as §1

[4] = test system: HepG2-GM130-SQSTM1
In short: as §1

[5] = test system: HepG2-TP53BP1-CLTA
In short: as §1

[6] = test system: HepG2-TUBA1B-RELA
In short: as §1

[7] = test system: WPMY1-ACTB-RAB5A
In short: as §1

[8] = test system: WPMY1-CANX-COX4
In short: as §1

[9] = test system: WPMY1-TP53BP1-CLTA
In short: as §1

[10] = test system: WPMY1-TUBA1B-RELA
In short: as §1

| SMILES | lowest phenotypically active concentration [1] [µM] | lowest phenotypically active concentration [2] [µM] | lowest phenotypically active concentration [3] [µM] | lowest phenotypically active concentration [4] [µM] | lowest phenotypically active concentration [5] [µM] | lowest phenotypically active concentration [6] [µM] | lowest phenotypically active concentration [7] [µM] | lowest phenotypically active concentration [8] [µM] | lowest phenotypically active concentration [9] [µM] | lowest phenotypically active concentration [10] [µM] |
| --- | --- | --- | --- | --- | --- | --- | --- | --- | --- | --- |
| COc1cc2c(c(OC)c1OC)-c1ccc(OC)c(=O)cc1[C@@H](NC(C)=O)CC2 [colchicine] | ≤ 0.3 | 9 | ≤ 0.3 | ≤ 0.3 | ≤ 0.3 | ≤ 0.3 | ≤ 0.3 | ≤ 0.3 | ≤ 0.3 | ≤ 0.3 |
| CC[C@H]1CN2CCc3cc(OC)c(OC)cc3[C@@H]2C[C@@H]1C[C@H]1NCCc2cc(OC)c(OC)cc21 [emetine] | ≤ 0.3 | ≤ 0.3 | ≤ 0.3 | ≤ 0.3 | ≤ 0.3 | ≤ 0.3 | ≤ 0.3 | ≤ 0.3 | ≤ 0.3 | ≤ 0.3 |
| Cc1sc2c(c1C)C(c1ccc(Cl)cc1)=N[C@@H](CC(N)=O)c1nnc(C)n1-2 | ≤ 0.3 | ≤ 0.3 | ≤ 0.3 | ≤ 0.3 | ≤ 0.3 | ≤ 0.3 | ≤ 0.3 | ≤ 0.3 | ≤ 0.3 | ≤ 0.3 |
| COC[C@H]1OC(=O)c2coc3c2[C@@]1(C)C1=C(C3=O)[C@@H]2CCC(=O)[C@@]2(C)C[C@H]1OC(C)=O [wortmannin] | 9 | 3 | – | – | – | – | – | – | – | – |
| Cc1cc2c(C(C)C)c(O)c(O)c(C=O)c2c(O)c1-c1c(C)cc2c(C(C)C)c(O)c(O)c(C=O)c2c1O [gossypol] | 9 | 9 | 9 | 9 | 9 | 9 | 9 | 9 | 3 | 9 |
| CC(C)(C)c1cc(C=C(C#N)C#N)cc(C(C)(C)C)c1O [Malonoben] | 1 | 1 | 1 | 1 | 1 | 1 | 1 | 1 | 1 | 1 |
| N#CC(C#N)=NNc1ccc(OC(F)(F)F)cc1 | 9 | 3 | 9 | 9 | 9 | 9 | 3 | 3 | 3 | 9 |
| CCCCCC[C@H]1C(=O)O[C@H](C)[C@H](NC(=O)c2cccc(NC=O)c2O)C(=O)O[C@@H](C)[C@@H]1OC(=O)CC(C)C [antimycin a] | ≤ 0.3 | ≤ 0.3 | ≤ 0.3 | ≤ 0.3 | ≤ 0.3 | ≤ 0.3 | ≤ 0.3 | ≤ 0.3 | ≤ 0.3 | ≤ 0.3 |
| C[C@H]1O[C@@H](O[C@H]2[C@@H](O)C[C@H](O[C@H]3[C@@H](O)C[C@H](O[C@H]4CC[C@@]5(C)[C@H](CC[C@@H]6[C@@H]5CC[C@]5(C)[C@@H](C7=CC(=O)OC7)[C@@H](O)C[C@]65O)C4)O[C@@H]3C)O[C@@H]2C)C[C@H](O)[C@@H]1O [Gitoxin] | ≤ 0.3 | ≤ 0.3 | ≤ 0.3 | 1 | ≤ 0.3 | ≤ 0.3 | ≤ 0.3 | ≤ 0.3 | ≤ 0.3 | ≤ 0.3 |
| C[C@]12CC[C@H]3[C@@H](CC[C@]4(O)C[C@@H](O)CC[C@]34C=O)[C@@]1(O)CC[C@@H]2C1=CC(=O)OC1 [Strophanthidin] | ≤ 0.3 | ≤ 0.3 | 1 | 1 | ≤ 0.3 | ≤ 0.3 | ≤ 0.3 | ≤ 0.3 | ≤ 0.3 | ≤ 0.3 |
| CN1C[C@H](C(=O)N[C@]2(C)O[C@@]3(O)[C@@H]4CCCN4C(=O)[C@H](Cc4ccccc4)N3C2=O)C=C2c3cccc4[nH]cc(c34)C[C@H]21 [ergotamine] | 3 | 3 | 3 | 3 | 3 | 9 | 3 | 3 | 3 | 3 |
| COC1=CC(C)=C[C@@H](C)[C@@H](O)[C@@H](C)CC(C)=CC=C[C@H](OC)[C@@H]([C@@H](C)[C@@H](O)[C@H](C)[C@@]2(O)C[C@@H](O)[C@H](C)[C@@H](C(C)C)O2)OC1=O [Bafilomycin A1] | 9 | ≤ 0.3 | 3 | 3 | 9 | 3 | 1 | 3 | 3 | 3 |
| C[C@]12CC[C@H](O)C[C@H]1CC[C@@H]1[C@@H]2C[C@@H](O)[C@]2(C)[C@@H](C3=CC(=O)OC3)CC[C@]12O [Digoxigenin] | 1 | ≤ 0.3 | 3 | 3 | 1 | 1 | 1 | 1 | 1 | 1 |
| Cc1sc2c(c1C)C(c1ccc(Cl)cc1)=N[C@@H](CC(=O)OC(C)(C)C)c1nnc(C)n1-2 | ≤ 0.3 | ≤ 0.3 | ≤ 0.3 | ≤ 0.3 | ≤ 0.3 | ≤ 0.3 | ≤ 0.3 | ≤ 0.3 | ≤ 0.3 | 1 |
| C=C1[C@@H](O)C2C=CC[C@H](C)C(=O)[C@](C)(O)C=C[C@@H](OC(C)=O)[C@]23C(=O)N[C@H](Cc2ccccc2)[C@@H]3[C@@H]1C (stereo partly specified) [Cytochalasin D] | ≤ 0.3 | ≤ 0.3 | ≤ 0.3 | ≤ 0.3 | ≤ 0.3 | ≤ 0.3 | ≤ 0.3 | ≤ 0.3 | ≤ 0.3 | ≤ 0.3 |
| CC(C)[C@@]1(NC(=O)[C@@H]2C[C@@H]3c4cccc5[nH]cc(c45)C[C@H]3N(C)C2)O[C@@]2(O)[C@@H]3CCCN3C(=O)[C@H](Cc3ccccc3)N2C1=O [Dihydroergocristine mesylate] | 9 | 9 | 9 | 3 | 9 | 3 | 9 | 9 | 9 | 9 |
| CC(C)(O)[C@H]1O[C@H]2CC[C@@]3(C)[C@@](O)(CC[C@H]4Cc5c([nH]c6ccccc56)[C@@]43C)C2=CC1=O [paxilline] | – | – | – | – | 9 | – | – | – | 9 | – |
| CC(C)(N)Cc1ccccc1 [phentermine] | 9 | – | – | – | – | – | – | – | – | – |
| C[C@@]1(CO)[C@H](O)CC[C@@]2(C)[C@H]1CC[C@H]1C[C@@H]3C[C@@]12CC[C@]3(O)CO [Aphidicolin] | ≤ 0.3 | ≤ 0.3 | ≤ 0.3 | ≤ 0.3 | ≤ 0.3 | ≤ 0.3 | ≤ 0.3 | ≤ 0.3 | 1 | ≤ 0.3 |
| O=C(Nc1ccncc1)C(=O)c1cn(Cc2ccc(Cl)cc2)c2ccccc12 [Indibulin] | – | ≤ 0.3 | ≤ 0.3 | ≤ 0.3 | 1 | 1 | ≤ 0.3 | 3 | ≤ 0.3 | ≤ 0.3 |
| C[C@@]12C(=O)OC(=O)[C@]1(C)[C@H]1CC[C@@H]2O1 [Cantharidin] | 3 | – | 9 | 9 | 9 | 3 | 3 | 9 | 3 | 3 |
| C[C@@H]1CC[C@H]2[C@@H](C)C(=O)O[C@@H]3O[C@@]4(C)CC[C@@H]1[C@]32OO4 [Artemisinin] | – | ≤ 0.3 | – | 3 | 1 | ≤ 0.3 | ≤ 0.3 | ≤ 0.3 | 1 | ≤ 0.3 |
